Records with an inconclusive call do not appear. Calls of active or inactive are those of the source. Unless noted, the call rests on the fitted dose curve; in most records, active means well fitted curve in the direction sought with a large enough effect; inconclusive means small, poorly fitted or top-dose-only effect, or another doubt; inactive means no such curve, though single readings can be large; an effect the other way counts as inactive or inconclusive.
Tests used:
[1] = Cell Viability - BJ (AID 421; calls by dose curve;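 further: potency means the concentration at half of the fitted maximal effect; cells exposed to compound for 40 hours at 37 °C before readout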); settings: BJ fibroblast viability, qHTS
Summary of the method: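 Normal human BJ foreskin fibroblasts, 1500/well in complete medium, treated 40 hr at 37 °C. Cellular ATP by CellTiter-Glo luminescence; normalized to DMSO and 100 uM tamoxifen, AC50 from Hill fit.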

[2] = Cell Viability - Jurkat (AID 426;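 active means dose-dependent loss of cell ATP signal giving a full or clear fitted curve, ranked by lower potency value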; further: potency means the concentration at half of the fitted maximal effect); settings: qHTS
Summary of the method: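 Cytotoxicity was scored as loss of cellular ATP, measured by luciferase-based luminescence, in Jurkat clone E6-1 cells after 40 h compound treatment; tamoxifen and doxorubicin served as positive controls.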

[3] = Cell Viability - Hek293 (AID 427;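 active means compounds whose dose-response curve shows a full or clear partial loss of cell viability, called from curve shape rather than a numeric limit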;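 further: potency means the concentration at half of the fitted maximal effect; cells exposed to compound for 40 hours at 37 °C before reading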); settings: qHTS
Summary of the method: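 HEK293 cells in complete medium were exposed to compound for 40 hr at 37 °C, then cellular ATP was read by CellTiter-Glo luminescence. Data were normalized to DMSO (basal) and 100 uM tamoxifen (100% inhibition), and AC50 came from Hill fits.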

[4] = Cell Viability - HepG2 (AID 433; calls by dose curve;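 further: potency means the concentration at half of the fitted maximal effect; potency for ATP loss meaning cytotoxicity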); settings: qHTS
Summary of the method: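 Cytotoxicity is scored as loss of intracellular ATP in HepG2 cells exposed to compounds for 40 h. Concentration-response curves, normalized to DMSO and 100 uM tamoxifen, give AC50 values.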

[5] = Cell Viability - SK-N-SH (AID 435; calls by dose curve;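 further: potency means the concentration at half of the fitted maximal effect; compound exposure lasted 40 h at 37 °C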); settings: SK-N-SH neuroblastoma cell viability qHTS
Summary of the method: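 Cells seeded at 1500 per well and incubated 5 hr at 37 °C. Compound added, then 40 hr at 37 °C. CellTiter-Glo added, 20 min at room temperature, luminescence read.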

[6] = target: Mitogen-activated protein kinase 10 (Mus musculus) (UniProt Q61831); assay: JNK3 AlphaScreen Assay (AID 530; active means well fitted curve in either direction with a large enough effect, not every such curve was filed as active;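 further: kinase came from lysate of stimulated human HepG2 cells; signal reports phosphorylation of biotinylated GST-cJun 1-79 at Ser73 with 10 µM ATP; on the % scale 0 is the no-effect control and ±100 the full control effect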); settings: JNK3 lysate, c-Jun phosphorylation; series mostly up to 57.1 µM
Summary of the method: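 Kinase buffer: 20 mM Tris-HCl pH 7.6, 10 mM MgCl2, 1 mM DTT, 0.1 mM Na3VO4, 0.01% Tween-20; ATP 10 uM. Substrate biotin-GST-cJun(1-79), enzyme from activated HepG2 lysates. Detection by Ser73 phospho-antibody AlphaScreen.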

[7] = Cell Viability - N2a (AID 540); settings: N2a mouse neuroblastoma cell viability; activity change, negative = cytotoxicity: at 92.2 µM (top of the series); further: potency means the concentration at half of the fitted maximal effect; nearly all actives have a fitted effect of over 45% in size
Summary of the method: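 In this qHTS cytotoxicity screen, ATP-dependent luciferase luminescence reports viable N2a cells after a 40 hr compound exposure in complete culture medium. Potencies are AC50 values from standard Hill equation fits.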

[8] = Cell Viability - NIH 3T3 (AID 541); settings: NIH 3T3 cell viability, qHTS; activity change, negative = cytotoxicity: at 92.2 µM (top of the series); further: potency means the concentration at half of the fitted maximal effect; nearly all actives have a fitted effect of over 25% in size
Summary of the method: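 In this cytotoxicity screen, acute toxicity is scored as an ATP drop measured by CellTiter-Glo in NIH 3T3 fibroblasts following a 40 hr, 37 °C incubation with compound.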

[9] = Cell Viability - HUV-EC-C (AID 542); settings: HUV-EC-C endothelial cell viability, qHTS; series mostly up to 92.2 µM; further: potency means the concentration at half of the fitted maximal effect; nearly all actives have a fitted effect of over 35% in size
Summary of the method: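 Concentration-dependent ATP loss in HUV-EC-C cells is the measure. Exposure lasts 40 hr at 37 °C; luminescence follows CellTiter-Glo addition, and Hill fits give AC50.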

[10] = Cell Viability - H-4-II-E (AID 543); settings: H-4-II-E rat hepatoma viability; series mostly up to 92.2 µM; further: potency means the concentration at half of the fitted maximal effect; nearly all actives have a fitted effect of over 35% in size
Summary of the method: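 AC50 from Hill-modelled qHTS concentration-response curves. H-4-II-E rat hepatoma cells in complete medium, 40 hr exposure at 37 °C, viability by CellTiter-Glo ATP luminescence.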

[11] = Cell Viability - SH-SY5Y (AID 544); settings: SH-SY5Y neuroblastoma cell viability; viability change, negative = cytotoxic: at 92.2 µM (top of the series); further: potency means the concentration at half of the fitted maximal effect; nearly all actives have a fitted effect of over 55% in size
Summary of the method: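 Quantitative HTS in SH-SY5Y neuroblastoma cells, 40 hr treatment at 37 °C, ATP content by luciferase luminescence; AC50 from Hill fits.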

[12] = Cell Viability - Renal Proximal Tubule (AID 545); settings: renal proximal tubule cells viability, primary cells of rat origin; activity change, negative = cytotoxicity: at 91.7 µM (top of the series); further: potency means the concentration at half of the fitted maximal effect; nearly all actives have a fitted effect of over 40% in size
Summary of the method: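 Cytotoxicity is scored as a concentration-dependent drop in cellular ATP in primary rat renal proximal tubule cells exposed for 40 hr. AC50 derives from Hill modelling.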

[13] = Cell Viability - Mesenchymal (AID 546); settings: mesenchymal cells viability, qHTS; activity change, negative = cytotoxicity: at 91.7 µM (top of the series);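 further: potency means the concentration at half of the fitted maximal effect; cells exposed to compound for 40 hours before reading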
Summary of the method: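 CellTiter-Glo luminescence (intracellular ATP, 20 min room temperature) after 40 hr compound exposure at 37 °C of 1000 glomerulus-derived human kidney mesenchymal cells/well; AC50 values obtained by fitting qHTS concentration-response data to the Hill equation.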

[14] = Cellular Toxicity (caspase-3) HepG2 (AID 654); settings: HepG2 caspase-3 activation, luminescence; series mostly up to 92.2 µM;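 further: cells exposed to compound for 16 hours before reading; 0% = DMSO alone and 100% = caspase signal from 100 µM tamoxifen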
Summary of the method: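 Concentration-response AC50 values reflect caspase-3/7 induction in HepG2 cells after 16 hours of compound exposure, quantified by luminescence from liberated aminoluciferin and referenced to 100 uM tamoxifen as full stimulation.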

[15] = Cellular Toxicity (caspase-3) Jurkat (AID 655); settings: Jurkat caspase-3 activation, luminescence; caspase-3 activation: at 92.2 µM (top of the series), DMSO = 0%, tamoxifen = 100%;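 further: cells exposed to compound for 16 h at 37 °C before reading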
Summary of the method: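 Caspase 3/7 activation is scored as increased luminescence in Jurkat cells cultured with compound for 16 hours in complete medium. AC50 values come from Hill fits of qHTS concentration-response data normalized to DMSO and 100 uM tamoxifen controls.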

[16] = Cellular Toxicity (caspase-3) HUV-EC-C (AID 656); settings: HUV-EC-C cells, caspase-3 activation (apoptosis); series mostly up to 92.2 µM
Summary of the method: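 Read-out: luminescence proportional to caspase 3/7 activity, measured 20 min after adding Caspase-Glo 3/7 reagent. Cells (HUV-EC-C) had received compound for 16 hr at 37°C. Increases relative to DMSO and 100 uM tamoxifen gave concentration-response AC50 values.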

[17] = Cellular Toxicity (caspase-3) SHSY5Y (AID 657); settings: SH-SY5Y caspase-3 activation; series mostly up to 91.7 µM
Summary of the method: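 Cells plated and incubated 5 h at 37 °C, dosed over a concentration range, incubated 16 h, then given Caspase-Glo 3/7 reagent for 1 h at room temperature before luminescence reading. Staurosporine (10 uM) defined full stimulation.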

[18] = Cellular Toxicity (caspase-3) BJ (AID 658); settings: BJ fibroblasts, luminescence; Potency: caspase-3 activation; series mostly up to 91.7 µM
Summary of the method: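 Caspase-Glo 3/7 luminescence, read 1 hr after reagent at room temperature, in normal BJ fibroblasts exposed 16 hours at 37 °C. AC50 values from Hill-equation concentration-response, scaled between DMSO basal and 10 uM staurosporine as 100%.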

[19] = Cellular Toxicity (caspase-3) MRC-5 (AID 659); settings: MRC-5 cells, luminescence, normalized: DMSO 0%, 10 µM staurosporine 100%; series mostly up to 91.7 µM
Summary of the method: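 Luminescent Caspase-Glo 3/7 read-out (1 h, room temperature) after a 16 h, 37 °C compound exposure of MRC-5 lung fibroblasts at 1500 cells/well. Concentration-response AC50 from Hill equation; 0% DMSO, 100% 10 uM staurosporine.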

[20] = Cellular Toxicity (caspase-3) Mesangial (AID 660); settings: mesangial cells, normalized: DMSO 0%, 100 µM tamoxifen 100%; at 91.7 µM (top of the series);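 further: cells exposed to compound for 16 h before the caspase read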
Summary of the method: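 AC50 values come from Hill-equation fits of caspase 3/7 activation, measured as Caspase-Glo luminescence in human glomerular mesangial cells exposed to compound for 16 h at 37 °C; 100% set by 100 uM tamoxifen.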

[21] = Cellular Toxicity (caspase-3) N2a (AID 665); settings: N2a cells, luminescence; Potency: caspase-3 activation; series mostly up to 92.2 µM;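 further: compound exposure lasted 16 h at 37 °C before readout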
Summary of the method: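 Concentration-response qHTS: compound-induced caspase-3/7 luminescence in N2a cells (16 h, 37 °C), relative to DMSO and 10 uM staurosporine controls; AC50 obtained using the standard Hill equation.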

[22] = Cellular Toxicity (caspase-3) NIH 3T3 (AID 666); settings: NIH 3T3 caspase-3 activation, apoptosis/toxicity; series mostly up to 92.2 µM;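 further: 0% = DMSO basal and 100% = 100 µM tamoxifen stimulation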
Summary of the method: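 Activity: caspase-3/7 induction, NIH 3T3 cells, 16 hr treatment at 37°C, luminescent Caspase-Glo detection; AC50 via Hill equation.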

[23] = Cellular Toxicity (caspase-3) Renal Proximal Tubule (AID 667); settings: renal proximal tubule cells, primary cells freshly taken from rat, solvent-only wells 0%, staurosporine 100%; series mostly up to 91.7 µM;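 further: cells exposed to compound for 16 hours at 37 °C before detection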
Summary of the method: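 In qHTS format, rat primary proximal tubule cells seeded at 1000 per well are exposed to compounds for 16 hours at 37 °C. An increase in Caspase-Glo 3/7 luminescence indicates caspase activation.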

[24] = target: Cytochrome P450 3A4 (Homo sapiens) (UniProt P08684); assay: qHTS Assay for Inhibitors and Substrates of Cytochrome P450 3A4 (AID 884); settings: recombinant CYP3A4, Luciferin-PPXE luminescence; series mostly up to 57.1 µM; further: on the % scale 0 is the no-effect control and ±100 the full control effect; nearly all actives have a fitted effect of over 50% in size
Cytochrome P450 3A4 (Homo sapiens), sequence (P08684 whole entry, looked up): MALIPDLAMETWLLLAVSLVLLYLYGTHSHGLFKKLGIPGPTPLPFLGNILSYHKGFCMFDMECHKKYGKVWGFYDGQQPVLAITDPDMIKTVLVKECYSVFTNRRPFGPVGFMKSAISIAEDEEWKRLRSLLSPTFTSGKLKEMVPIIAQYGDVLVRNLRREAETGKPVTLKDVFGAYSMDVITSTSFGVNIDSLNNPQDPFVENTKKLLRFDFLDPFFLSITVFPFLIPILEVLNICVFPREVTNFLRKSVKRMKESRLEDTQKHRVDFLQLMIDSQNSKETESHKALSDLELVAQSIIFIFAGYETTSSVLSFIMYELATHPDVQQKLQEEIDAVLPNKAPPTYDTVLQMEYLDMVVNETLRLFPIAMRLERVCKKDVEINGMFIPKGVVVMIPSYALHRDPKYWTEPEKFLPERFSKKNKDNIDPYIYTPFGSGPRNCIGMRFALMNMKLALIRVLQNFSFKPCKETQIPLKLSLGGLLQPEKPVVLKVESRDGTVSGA
Summary of the method: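 Luminescent readout of luciferin produced by CYP3A4 (20 nM) dealkylation of Luciferin-PPXE, 25 uM (its KM). NADPH-driven reaction ran 60 min at RT after 10 min compound preincubation; data scaled to 57 uM ketoconazole as 100% inhibition.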

[25] = Cell Viability - LYMP2-001 (AID 921); settings: LYMP2-001 lymphoblastoid cell viability; series mostly up to 92.2 µM;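 further: potency means the concentration at half of the fitted maximal effect; cells exposed to compound for 24 h at 37 °C; nearly all actives have a fitted effect of over 70% in size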
Summary of the method: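 qHTS, 1536-well; lymphoblastoid cells, 24 hr compound, 37 C; ATP by CellTiter-Glo, 30 min RT; luminescence; Hill-fit AC50.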

[26] = MultiTox-Fluor Cytotoxicity Assay - LYMP1-001 - Dead Cells (AID 946); settings: LYMP1-001 lymphoblastoid cells, dead-cell protease fluorescence; series mostly up to 92.2 µM; further: potency means the concentration at half of the fitted maximal effect
Summary of the method: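 LYMP1-001 lymphoblastoid cells (2500/well) treated 16 h at 37 C. Dead-cell protease cleavage of bis-AAF-R110 read at Ex/Em 485/520. Normalized to DMSO and 15 uM tetraoctylammonium bromide; AC50 from Hill fits.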

[27] = MultiTox-Fluor Cytotoxicity Assay - LYMP1-001 - Live Cells (AID 947); settings: LYMP1-001 lymphoblastoid cells, live-cell protease fluorescence viability; series mostly up to 92.2 µM; further: potency means the concentration at half of the fitted maximal effect
[28] = Cell Viability - LYMP1-002 - Assay at 16 hr (AID 948); settings: LYMP1-002 lymphoblastoid cell viability; series mostly up to 92.2 µM; further: potency means the concentration at half of the fitted maximal effect
Summary of the method: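 Acute cytotoxicity is scored as a concentration-dependent fall in intracellular ATP in a human lymphoblastoid line (LYMP1-002) after 16 hr compound exposure at 37 C, measured by luciferase luminescence.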

[29] = MultiTox-Fluor Cytotoxicity Assay - LYMP1-002 - Live Cells (AID 955); settings: LYMP1-002 lymphoblastoid live-cell protease fluorescence viability; series mostly up to 46.1 µM; further: potency means the concentration at half of the fitted maximal effect
Summary of the method: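 In this qHTS viability format, lymphoblastoid cells (LYMP1-002, human) received compound for 16 hr at 37 C. Fluorogenic GF-AFC cleavage by viable cells was detected at 405/510 nm after 1 h at room temperature.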

[30] = MultiTox-Fluor Cytotoxicity Assay - LYMP1-002 - Dead Cells (AID 960); settings: LYMP1-002 lymphoblastoid cells, dead-cell protease fluorescence; series mostly up to 46.1 µM; further: potency means the concentration at half of the fitted maximal effect; nearly all actives have a fitted effect of over 60% in size
Summary of the method: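 Concentration-dependent increases in membrane-leaked protease activity are quantified in LYMP1-002 cells after 16 hr treatment; values are normalized against DMSO and tetraoctylammonium bromide (15 uM) controls and AC50 derived by Hill modeling.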

[31] = MultiTox-Fluor Cytotoxicity Assay - LYMP1-003 - Dead Cells (AID 961); settings: LYMP1-003 lymphoblastoid cells, dead-cell protease fluorescence; series mostly up to 92.2 µM; further: potency means the concentration at half of the fitted maximal effect; nearly all actives have a fitted effect of over 70% in size
Summary of the method: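 LYMP1-003 human lymphoblastoid cells (2500/well) exposed to compound 16 h at 37 C in complete medium; dead-cell protease read with bis-AAF-R110 fluorescence (Ex/Em 485/520) after 60 min at room temperature. Normalized to DMSO and 15 uM tetraoctylammonium bromide; AC50 from Hill fit.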

[32] = MultiTox-Fluor Cytotoxicity Assay - LYMP1-003 - Live Cells (AID 962); settings: LYMP1-003 lymphoblastoid cells, MultiTox-Fluor live-cell protease fluorescence; series mostly up to 92.2 µM; further: potency means the concentration at half of the fitted maximal effect
Summary of the method: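 Human lymphoblastoid line LYMP1-003 in complete culture medium, treated 16 hr with titrated compounds. Viable cells quantified via cell-permeant GF-AFC substrate fluorescence; AC50 derived by Hill fitting.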

[33] = Cell Viability - LYMP1-003 - Assay at 24 hr (AID 963); settings: LYMP1-003 lymphoblastoid cell viability; series mostly up to 92.2 µM; further: potency means the concentration at half of the fitted maximal effect
Summary of the method: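 The lymphoblastoid line was treated with titrated compounds for 24 hours, and viable cell number estimated from luciferase-based ATP luminescence.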

[34] = Cell Viability - LYMP1-003 - Assay at 40 hr (AID 964); settings: LYMP1-003 lymphoblastoid viability; series mostly up to 92.2 µM; further: potency means the concentration at half of the fitted maximal effect; nearly all actives have a fitted effect of over 60% in size
Summary of the method: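 Acute toxicity is scored as a concentration-dependent loss of intracellular ATP in LYMP1-003 cells (2500/well, complete medium) after 40 hr at 37 C, measured by CellTiter-Glo luminescence; AC50 values derive from standard Hill modelling.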

CC(=O)Nc1ccc(C(=O)CCl)cc1
inactive: Potency [6] | Potency [14] | Potency [15] | Potency [16] | Potency [17] | Potency [18] | outcome [19] | caspase-3 activation [20] -4.19% | Potency [21] | Potency [22] | outcome [23] | Potency [24]
active: Potency [1] 36.2 µM | Potency [2] 2.44 µM | Potency [3] 37.9 µM | Potency [4] 40.3 µM | Potency [5] 15.6 µM | Potency [7] 25.1 µM | Potency [8] 2 µM | Potency [9] 50.1 µM | Potency [10] 10 µM | Potency [11] 3.16 µM | Potency [12] 31.6 µM | Potency [13] 12.6 µM | Potency [25] 3.98 µM | Potency [26] 25.1 µM | Potency [27] 20 µM | Potency [28] 25.1 µM | Potency [29] 12.6 µM | Potency [30] 15.8 µM | Potency [31] 25.1 µM | Potency [32] 31.6 µM | Potency [33] 39.8 µM | Potency [34] 39.8 µM
